High-throughput results (PubChem)
Pf growth 48h: inhibits P. falciparum growth in the first generation, 48 h | P. falciparum luciferase growth in erythrocytes, 48 h | Potency, µM (series often up to 28.7 µM), for the others: at the highest dose activity change, negative = inhibition, most hits filed as inhibitors | 5.9% of 310,000 active | AID 504832
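Firefly luciferase activity from engineered P. falciparum reports growth; inhibitors lower the luminescent signal. Cultures contained 2% hematocrit erythrocytes at 0.1% final parasitemia.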
AMA1 RON2 block: inhibitors of Plasmodium falciparum AMA1-RON2 interaction | AlphaScreen AMA1-biotinylated RON2 peptide binding | Potency, µM (highest dose often 58.2 µM), for inactives: at the highest dose activity change, negative = inhibition, actives largely listed as inhibitors | 0.2% of 360,000 active;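 also: 0% = vehicle wells and -100% = peptide control; nearly all actives have a fitted effect of over 45% in size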
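AMA1 (3D7) with his tag at 25 nM final met compounds first, then biotinylated RON2 peptide at 25 nM; detection used donor plus acceptor beads, 10 µg/mL apiece, read by AlphaScreen after 30 min at room temperature.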
AmpC inh no detg: AmpC beta-lactamase inhibition without detergent; AmpC nitrocefin hydrolysis, absorbance 480 nm, 0.0001% Triton; Potency, µM (top dose mostly 57.1 µM), for inactives: at the highest dose activity change, negative = inhibition, actives largely listed as inhibitors; 0.52% of 330,000 active; AID 485341;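 also: plate controls were no compound for no effect and no enzyme for full effect; nearly all actives have a fitted effect of over 20% in size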
Target sequence (P00811 whole entry, looked up): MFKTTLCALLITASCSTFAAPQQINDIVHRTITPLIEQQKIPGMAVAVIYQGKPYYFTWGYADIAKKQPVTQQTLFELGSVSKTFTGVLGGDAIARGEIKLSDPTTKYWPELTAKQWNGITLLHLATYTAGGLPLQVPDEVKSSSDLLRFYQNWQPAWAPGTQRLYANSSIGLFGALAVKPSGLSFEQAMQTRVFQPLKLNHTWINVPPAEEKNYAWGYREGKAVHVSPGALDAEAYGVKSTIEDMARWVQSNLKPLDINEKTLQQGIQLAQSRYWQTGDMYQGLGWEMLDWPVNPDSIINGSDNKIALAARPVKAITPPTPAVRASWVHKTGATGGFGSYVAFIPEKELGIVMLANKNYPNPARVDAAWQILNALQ
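20 mM phosphate pH 7.0 + 0.01% (detergent screen) or 0.0001% Triton X-100; 5.3 nM AmpC reagent; cpd preinc 15 min RT; nitrocefin (800 uM stock) to start; A480 q20 s × 4 min; Activity was normalised to no-enzyme and no-compound control wells.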
Pf growth 96h: P. falciparum growth inhibition at 96 hours. P. falciparum luciferase reporter growth, 96 h. Potency, µM (highest dose often 28.7 µM), without a hit: top-dose activity change, negative = inhibition, actives largely listed as inhibitors. 6.9% of 320,000 active. AID 504834
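Compounds incubated with erythrocytes infected by luciferase-expressing P. falciparum (2% hematocrit, 0.05% parasitemia final) for 96 hours, 37 C in 5% CO2. Growth inhibition scored as decreased luciferase luminescence.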
HCV inhibitor: HCV inhibition. Huh7.5.1 HCVcc-Cre infection, luciferase reporter, 44 h. Potency, µM (highest dose often 41.8 µM), for the others: top-dose activity change, negative = inhibition, usual class: inhibitors. 3.4% of 340,000 active. AID 651820
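Infectious HCV cell culture screen: compound-treated cells (1,000/well, pre-plated 4 h) are infected with HCVcc-Cre at roughly 0.5 moi and grown 44 h. Infection is quantified by luciferase signal after 15 min substrate incubation at room temperature.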
AmpC detergent: blocks E. coli AmpC beta-lactamase in detergent assay. AmpC hydrolysis of nitrocefin, absorbance 480 nm, 0.01% Triton. AID 485294. 0.041% of 370,000 active. Potency, µM (doses to about 114 µM), for the others: top-dose activity change, negative = inhibition, usual class: inhibitors. P00811;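 also: 0% = no-compound wells and -100% = no-enzyme wells; nearly all actives have a fitted effect of over 25% in size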
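AmpC (5.3 nM in the dispensed reagent) in 20 mM phosphate pH 7.0 with 0.01% (detergent screen) or 0.0001% Triton X-100 was preincubated with compounds for 15 min at room temperature. Nitrocefin was then added from an 800 uM solution, and hydrolysis was followed at 480 nm.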
Numbers without * were called inactive; ? = inconclusive; . = no result shown; [ ] = dose if it differs, or a comment. Shown are actives, neighbours in structure and some others; about 11% of the full set was active somewhere. Calls follow the shape of the dose curve; as a rule, active = well fitted curve in the direction sought with a large enough effect; inconclusive = small, poorly fitted or top-dose-only effect, or another doubt; inactive = no such curve, though single readings can be large; an effect the other way counts as inactive or inconclusive. Unless noted, % is scaled to controls: 0 for no effect and ±100 for the full control effect; potency is read from the fitted curve at half-maximal effect.

SMILES | Pf growth 48h | AMA1 RON2 block | AmpC inh no detg | Pf growth 96h | HCV inhibitor | AmpC detergent
CCCOc1ccc(NC(=O)CC2C(=O)N(c3ccc(OC)cc3)C(=O)N2CCc2ccncc2)cc1 (stereo not drawn) | . | . | . | . | . | 1%
Cc1cn2c(=O)cc(COC(=O)c3ccc(NC(=O)C(C)Oc4ccccc4)cc3)nc2s1 (stereo not drawn) | . | . | . | . | . | 5%
Cc1c(CN2CCc3c([nH]c4ccccc34)C2CC(C)C)cnn1C (stereo not drawn) | -28% | 1% | 3% | 0% | 8% | 3%
N#CCCn1nc(-c2ccc(Cl)cc2)cc1Nc1ccccc1NC(=O)C(F)(F)F | -7% | 13% | 30% | 12µM* | -9% | 0%
CC(=O)c1ccc(-c2cc([C@H]3[C@H]4C=CC[C@@H](C)[C@@H]4C(=O)N3Cc3ccccc3)ccc2F)cc1 | 12µM* | 6% | 23% | ? | -14% | 2%
Cc1c(Cl)cccc1NC(=O)CCn1c(=O)c2cccn2c2ccccc21 | . | . | . | . | . | 11%
COc1ccccc1N1CCN(c2nc3ccccc3nc2C(C#N)C(=O)OC(C)C)CC1 (stereo not drawn) | 1.9µM* | ? | 15% | 2.1µM* | ? | 2%
CCCC(CCC)C(=O)Nc1cc(-c2cn3cccnc3n2)ccc1OC | . | . | . | . | . | 3%
Cn1nc(-c2ccc(Cl)cc2)c2cc(C(=O)NCCCN3CCCC3)sc21 | . | -7% | 28% | ? | 13µM* | -6%
C/C(=N\NC(=O)c1ccco1)c1cccc2ccccc12 | 9.3µM* | -3% | -19% | -21% | ? | 4%
COc1cc(C(=O)NC2CCCCCCC2)cc(OC)c1OC | . | 0% | . | . | 14% | .
COc1ccc(/C(C)=N/NC2=NCCN2)cc1Cl | 4.7µM* | -6% | -13% | 3.7µM* | -20% | 0%
COc1ccccc1NS(=O)(=O)c1cc(NC(=O)c2cnccn2)ccc1N1CCOCC1 | 12µM* | 0% | 63% | ? | -15% | -4%
N#Cc1c(N)nc2c3c(sc(=N)c2c1N)NC(=O)CC3c1c(F)cccc1Cl (stereo not drawn) | ? | 35% | -47% | 8.3µM* | -6% | -9%
CC(C)N1CCc2c(sc(NC(=O)c3ccc(S(=O)(=O)N4CCOCC4)cc3)c2C#N)C1 | -13% | 1% | 10% | ? | ? | -8%
Cc1cc(Cl)ccc1NC(=O)CN1C(=O)COc2ccc(S(=O)(=O)N3CCC(C)CC3)cc21 | . | . | . | . | . | -5%
Cn1nnnc1Sc1ncnc2scc(-c3ccccc3C(F)(F)F)c12 | 13µM* | . | -9% | 7.4µM* | . | 0%
COc1ccc2oc(=O)c(C(=O)NCCc3c(C)[nH]c4ccc(Br)cc34)cc2c1 | . | . | . | . | . | -1%
Oc1ccc(Nc2nc(-c3cccnc3)cs2)cc1 | 76% | -13% | -21% | ? | -25% | -13%
CC(C)c1ccc(N(C(=O)c2snc(C(N)=O)c2N)C(C(=O)NCC2CCCO2)c2ccc(N(C)C)cc2)cc1 (stereo not drawn) | ? | 14µM* | 124% | 10% | ? | 6%
CCOC(=O)c1oc2nc(CC(C)C)c3c(c2c1N)CCC3 | ? | -1% | 13% | 7.4µM* | ? | -8%
O=C(COC(=O)c1c2c(nc3ccccc13)/C(=C/c1cccc([N+](=O)[O-])c1)CCC2)NC1CCS(=O)(=O)C1 (stereo not drawn) | ? | -25% | 71% | ? | 3.5µM* | -11%
COc1ccccc1CN1C[C@@H]2C[C@@H](c3[nH]c4ccc(C)cc4c3C)N3CCC[C@@]23C1=O | 7.4µM* | 9% | 161% | -14% | -14% | -3%
CCOc1ccc(C(C(=O)NCC2CCCO2)N(Cc2cccc(OC)c2)C(=O)c2snc(C(N)=O)c2N)cc1 (stereo not drawn) | 13µM* | -22% | 146% | ? | -20% | 3%
C/C=C/CSc1nc2c(c(=O)[nH]c(=O)n2C)n1Cc1ccc(C)cc1 | 13µM* | -3% | -11% | ? | 5% | ?
O=C(NCCc1ccccc1)C(=O)NCC(c1cccnc1)N1CCN(c2ccccc2)CC1 (stereo not drawn) | . | . | . | . | . | 2%
Cc1ccc(S(=O)(=O)Cc2ccc(C(=O)N3CCN(c4cccc(C)c4C)CC3)o2)cc1 | -2% | 1% | 50% | 3.7µM* | ? | -7%
